The list is not random: actives were taken first. Their share in the collection is about 1.5%.
BRCA1 expr act: BRCA1 expression activation. MCF7-BRCA1-FFLuc reporter, luminescence, 48 h; response scale: scaled: vehicle 0%, 10 µM genistein 100%. Potency, µM (top dose mostly 46.1 µM), for inactives: top-dose activation, usual class: activators. 1.1% of 380,000 active; further: potency means the concentration at half of the fitted maximal effect; nearly all actives have a fitted effect of over 80% in size
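MCF7-BRCA1-FFLuc, 2000 cells/well; 2 h attach, 37 °C/5% CO2; compound 48 h; luciferase substrate 15 min; luminescence end-point. Norm. to genistein 10 microM max activation and DMSO; concentration-response curves fitted.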
gsp agonist: activates gsp, the McCune-Albright syndrome mutation; AID 624287; 0.13% of 340,000 active; gsp mutant cells, cAMP HTRF, 30 min; Potency, µM (highest dose often 76.9 µM), without a hit: top-dose activation (cAMP increase), actives largely listed as activators; active means well fitted activation curve with a large enough effect; inconclusive means small, poorly fitted or top-dose-only effect, or another doubt; inactive means no such curve, though single readings can be large or run the other way; cell line not stated here;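 further: phosphodiesterase inhibitor Ro 20-1724 added with compounds to block cAMP breakdown; potency means the concentration at half of the fitted maximal effect; nearly all actives have a fitted effect of over 60% in size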
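Cells in DMEM/10% FBS with G418 were pretreated with compounds in DMSO plus […] (300 uM stock) for 30 min at 37C. cAMP was measured by HTRF (cAMP-d2 plus anti-cAMP antibody-K) after 30 min at room temperature.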
mIDH1 inhibitor: blocks human mutant IDH1 R132H enzyme | O75874 | IDH1-R132H enzyme, NADPH consumption, diaphorase/resazurin fluorescence | Potency, µM (highest dose often 76.6 µM), without a hit: top-dose activity change, negative = inhibition, usual class: inhibitors | 0.093% of 390,000 active | AID 602179; further: potency means the concentration at half of the fitted maximal effect; on the % scale 0 is the no-effect control and ±100 the full control effect; nearly all actives have a fitted effect of over 65% in size
Target sequence (O75874 whole entry R132H, stated change not applied): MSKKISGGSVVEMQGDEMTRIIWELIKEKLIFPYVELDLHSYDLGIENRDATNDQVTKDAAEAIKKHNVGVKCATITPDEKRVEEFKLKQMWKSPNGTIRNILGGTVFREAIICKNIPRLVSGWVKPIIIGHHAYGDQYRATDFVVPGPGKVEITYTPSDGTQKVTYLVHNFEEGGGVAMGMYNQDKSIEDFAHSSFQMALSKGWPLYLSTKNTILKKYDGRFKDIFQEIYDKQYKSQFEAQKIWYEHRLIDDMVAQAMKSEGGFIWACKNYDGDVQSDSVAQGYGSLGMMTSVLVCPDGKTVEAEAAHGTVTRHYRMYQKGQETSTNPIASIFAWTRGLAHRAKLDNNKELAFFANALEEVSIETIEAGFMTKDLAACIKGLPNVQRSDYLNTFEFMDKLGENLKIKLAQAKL
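IDH1-R132H (0.5 ug/mL dispensed) in pH 7.5 Tris buffer was preincubated 30 min with compound, then given a substrate mix of 0.016 mM NADPH and 2 mM alpha-KG for 80 min at room temperature; remaining NADPH was read by diaphorase/resazurin fluorescence.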
gsp antag: gsp mutant antagonism. gsp-mutant cells, cAMP HTRF, 30 min. Potency, µM (highest dose often 76.9 µM), for inactives: at the top dose activity change, negative = inhibition, most hits filed as inhibitors. 0.4% of 340,000 active; calls by dose curve; cell line not stated here;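 further: intracellular cAMP measured with PDE inhibitor Ro 20-1724 present during compound exposure; potency means the concentration at half of the fitted maximal effect; on the % scale 0 is the no-effect control and ±100 the full control effect; nearly all actives have a fitted effect of over 65% in size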
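Cells, 2000/well, grown 16–24 h in DMEM 10% FBS with 0.5 mg/ml G418, then compounds plus […] (300 uM addition stock), 30 min at 37C. cAMP read by HTRF (cAMP-d2 and anti-cAMP antibody-K in lysis buffer) after 30 min RT.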
IL2 activator: IL-2 activation; 0.065% of 360,000 active; activation, % (series mostly up to about 46 µM); IL-2 activation reporter assay, cell-based qHTS; stimulated with anti-CD3/CD4/CD28 beads; in transgenic mouse T cells; AID 652025; in the data active means activation above about 50%; inconclusive means mostly about 30% to 49%; further: 0% is about no effect
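EGFP and DsRed fluorescence is measured by plate cytometry in unstimulated transgenic mouse T cells exposed to compound for 60 minutes, then stimulated 18 hours at 37 degrees C with anti-CD3/anti-CD4 beads plus anti-CD28.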
Resorufin autofl: autofluorescence interference, mutant IDH1 hit counter-screen; shares compounds with mIDH1 inhibitor; Resorufin detection reagent fluorescence interference, cell-free; inhibition of signal, % at 51.2 µM; 750 tested, under 10 active; AID 623980;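 further: 0% = wells with normal resorufin and full inhibition = wells lacking resorufin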
IDH1 WT: inhibits human wild-type IDH1, mutant selectivity check; shares compounds with mIDH1 inhibitor; WT IDH1 enzyme, NADPH diaphorase/resazurin fluorescence; Potency, µM (titrated, usually from 115 µM), for the others: at the highest dose activity change, negative = inhibition, hits mostly inhibitors; 9% of 750 active;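 further: potency means the concentration at half of the fitted maximal effect; 0% = full WT IDH1 enzyme control and full inhibition = no enzyme wells; nearly all actives have a fitted effect of over 55% in size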
Target sequence (O75874 whole entry, looked up): as the sequence (O75874 whole entry R132H, stated change not applied) above, with H132R counted along it
IDH1 R132H conf: confirmation of human mutant IDH1 inhibitors; AID 624002; 83% of 750 active; IDH1 R132H enzyme, NADPH diaphorase/resazurin fluorescence; shares compounds with mIDH1 inhibitor; Potency, µM (highest dose often 76.6 µM), inactives show top-dose activity change, negative = inhibition, hits mostly inhibitors; further: potency means the concentration at half of the fitted maximal effect; nearly all actives have a fitted effect of over 50% in size
* marks the source's active call; other numbers are inactive results; ? = inconclusive; . = no result given; [ ] = another dose, or the depositor's remark. Unless noted, the call rests on the fitted dose curve; in most records, active means well fitted curve in the direction sought with a large enough effect; inconclusive means small, poorly fitted or top-dose-only effect, or another doubt; inactive means no such curve, though single readings can be large; an effect the other way counts as inactive or inconclusive.

SMILES	BRCA1 expr act	gsp agonist	mIDH1 inhibitor	gsp antag	IL2 activator	Resorufin autofl	IDH1 WT	IDH1 R132H conf
Cc1cc(-n2c(=S)sc3c(=O)n(-c4ccc(F)cc4)c(SCC(=O)O)nc32)ccc1Cl	-1%	29%	26µM*	2%	3	-20	?	7.9µM*
CCc1ccccc1-n1cnc2cc(C(=O)NC3CCCCCC3)ccc21	.	.	10%	.	.	.	.	.
O=C(NC1CC(=O)N(c2ccccc2)C1)c1cccs1 (configuration not stated)	.	.	-3%	.	.	.	.	.
COc1cc2nc(NC3CCN(C)CC3)nc(N3CCCN(C)CC3)c2cc1OC	-26%	.	.	.	.	.	.	.
c1cn2cc(-c3ccc4c(c3)OCO4)nc2s1	?	-8%	23µM*	9%	1	-4	141%	50µM*
COc1cc2nc(N3CCOCC3)nc(NC3CC3)c2cc1OC	-9%	.	.	.	.	.	.	.
CCOc1ccc(OCc2cccc(C(=O)N3CCOCC3)c2)cc1	-81%	12%	13%	5%	-1	.	.	.
COC(=O)[C@@]12CCCCN1[C@H](c1ccc(-c3ccc4c(c3)OCO4)c(OC)c1)[C@@H]1C(=O)N(C)C(=O)[C@@H]12	-64%	-1%	?	?	0	10	3%	11µM*
Cc1cc(C(C)(C)C)oc1C(=O)N1CCN(C(=O)c2oc(C(C)(C)C)cc2C)CC1	5%	-51%	40µM*	11%	-1	-13	?	14µM*
COC(=O)c1sc2nc(-c3ccco3)ccc2c1N	?	?	1%	8%	0	.	.	.
Cc1ccc(CNC(=O)Nc2ccccc2)cc1	3.5µM*	7%	11%	13%	-1	.	.	.
CCOc1ccc(NC(=O)c2c[nH]n3c(=O)cc(C4CCN(C(=O)OC(C)(C)C)CC4)nc23)cc1	2%	-4%	52µM*	?	-1	-13	50µM*	25µM*
CN(C)/[N+]([O-])=N/Oc1ccc([N+](=O)[O-])cc1C(F)(F)F	20%	.	.	.	.	.	.	.
CCOC(=O)c1[nH]c2ccc(OC)cc2c1C	27%	-30%	3%	-2%	-4	.	.	.
O=C(CCN1CCN(CCO)CC1)Nc1ccc(OCc2ccccc2)cc1	12%	?	-1%	2%	-3	.	.	.
CNc1ccc(C=O)cc1I	-3%	.	.	.	.	.	.	.
COc1ccc(S(=O)(=O)c2c(Nc3ccccc3F)sc(C(=O)c3cccc(OC)c3)c2N)cc1	.	.	4%	.	.	.	.	.
CC1(c2ccccc2)O[C@@H]2C[C@H]3[C@@H]4CCC5=CC(=O)C=C[C@]5(C)[C@@]4(F)[C@@H](O)C[C@]3(C)[C@]2(C(=O)CO)O1 (some centres not stated)	-39%	-12%[15.4 µM]	29µM*	-27%	-2	-6	-14%	5µM*
COc1cccc(OC)c1C(=O)Oc1ccc2c(c1)O/C(=C\c1ccncc1)C2=O	-79%	-17%	?	-15%	0	-3	2%	20µM*
O=C(NCCN1CCOCC1)c1sc2cc(Cl)ccc2c1Cl	?	-1%[15.4 µM]	0%	7%	7	.	.	.
Cc1cccc(/C=C/C(=O)c2ccc([N+](=O)[O-])o2)c1	-82%	.	4.5µM*	-8%	-1	1	22µM*	2µM*
COc1ccc(C2C(C#N)=C3NC(=O)c4c(sc5c4CCCCC5)N3C3=C2C(=O)CC(C)(C)C3)cc1 (configuration not stated)	-71%	-17%	?	-25%	8	5	1%	-20%
Cc1cccc(N(C(=O)c2snc(C(N)=O)c2N)C(C(=O)NC2CCCC2)c2ccc(C)o2)c1 (configuration not stated)	-27%	17%	?	-11%	1	1	8%	25µM*
CCC(C)CN1C(=O)CSCC1(C)C(=O)NC(C)C (configuration not stated)	.	.	.	.	1	.	.	.
O=C(Cn1c(SCc2ccc(F)cc2)nc2cccnc21)Nc1ccccc1F	.	.	-5%	.	.	.	.	.
SMILES	BRCA1 expr act	gsp agonist	mIDH1 inhibitor	gsp antag	IL2 activator	Resorufin autofl	IDH1 WT	IDH1 R132H conf
O=C(NCCSC1CCCCC1)c1ccccc1	?	-45%	-2%	1%	0	.	.	.
CC(C)(C)c1ccc(C2NC(=O)c3n[nH]c(-c4cccs4)c32)cc1 (configuration not stated)	.	.	?	.	.	0	0%	40µM*
Cc1cc(OCc2nc(-c3cccs3)no2)cc(C)c1Cl	33%	4%	3%	-2%	-1	.	.	.
CN(C)c1ccc(/C=C2\Cc3ccccc3C2=O)cc1	-6%	.	.	.	.	.	.	.
CCNC(=O)/C(C#N)=C/c1c(N(Cc2ccccc2)Cc2ccccc2)nc2ccccn2c1=O	-98%	9%	?	-26%	-6	-4	1%	20µM*
CCCCN(CCCC)c1ccc(Cn2ccc3ccccc32)cc1	-76%	.	.	.	.	.	.	.
Cc1ccc(NC2(c3nnnn3-c3c(C)cccc3C)CCCCC2)cc1	-33%	-61%	58µM*	?	-3	-8	0%	-12%

Screening results: PubChem BioAssay, National Center for Advancing Translational Sciences (NCATS)
